# From PubChem BioAssay
# The sample as a whole holds a higher share of hits than the screen did.
# Pf Dd2 inh = blocks in vitro growth of P. falciparum Dd2; P. falciparum Dd2 growth, SYBR Green, 72 h; Potency, µM (series often up to 28.9 µM), without a hit: top-dose activity, negative = inhibition, most hits filed as inhibitors; 120,000 tested, 4.3% active; AID 1347417; active means well fitted inhibition curve with a large enough effect;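 further: plate controls were DMSO vehicle for no effect and reference drug for full effect; nearly all actives have a fitted effect of over 65% in size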
#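 Infected erythrocytes (Dd2, 0.3% parasitemia, 2.5% hematocrit final) are added to compound in RPMI-1640/Albumax II medium, grown 72 h at 37C in low oxygen, then lysed with saponin/Triton-X containing SYBR Green and read by fluorescence.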
# The depositor's hits bear a star; i = inactive; [ ] = another dose, or the depositor's remark. Potency means the concentration at half of the fitted maximal effect.
SMILES,Pf Dd2 inh
Cc1ccc(NC(=O)CN2C(=O)c3ccccc3Sc3ccc(C(=O)N4CCOCC4)cc32)cc1C,-25%
COc1cccc2c1ccn2CCC(=O)Nc1ccc2c(c1)C(=O)N1CCC[C@H]1C(=O)N2,-15%
O=C(/C=C/c1ccccc1)Nc1nc2n(n1)C(c1ccc(F)cc1)C=C(c1ccccc1)N2 (stereo unspecified),10µM*
O=C(O)c1cccc(-c2cccc(O)c2)c1,11%[44.1 µM]
O=C(c1ccc(F)cc1)N1CCC(c2nn(-c3ccc(F)cc3)c(=O)[nH]2)CC1,-14%
Cn1ncc(N2CCN(CC3(O)CCCNC3)CC2)cc1=O (stereo unspecified),-3%
COCc1cn(C[C@H]2C[C@@H]3CCN2C[C@@H]3C(=O)N2CCOCC2)nn1,10%[44.1 µM]
Cc1ccc(C)c(NC(=O)Cn2c(=O)n(Cc3cccs3)c(=O)c3cccnc32)c1,i
COc1ccc(-c2noc([C@@H]3C[C@H](NCc4ccc(N(C)C)cc4)CN3C)n2)cc1,13µM*
CSc1ccc(NC(=O)C2CCN(c3ncccn3)CC2)cc1,i
COc1ccc(OC)c(CN2CCN(S(=O)(=O)c3ccccc3)CC2)c1,i
CCc1ccc(NC(=O)CSc2nc(-c3ccc(C)cc3)nc3c2Cc2c(CO)cnc(C)c2O3)cc1,-27%
O=C(c1ccc(C(F)(F)F)cc1)N1CCC(N2CC3CCCN3C2=O)CC1 (stereo unspecified),-7%
O=C(Nc1ccc2oc(-c3ccccc3)nc2c1)C1CCN(c2cnn(Cc3ccccc3)c(=O)c2)C1 (stereo unspecified),2.5µM*
Cc1ccc(NC(=O)Cn2ccn3nc4c(c3c2=O)CCCC4)cc1F,11%
Cc1nn(C)c(C)c1S(=O)(=O)N1CCN2C(=O)CN(C)C(=O)C2C1 (stereo unspecified),-2%
Cc1ccc(CNC(=O)CCCCCn2c(=O)c3sccc3n(CC(=O)Nc3c(C)cc(C)cc3C)c2=O)cc1,53%
CC(C)(C)C1CCC2(CC1)NC(=O)N(CC(=O)Nc1cccc(C#N)c1)C2=O (stereo unspecified),i
CS(=O)(=O)c1ncc(Cl)c(C(=O)N(Cc2ccc(Cl)cc2)Cc2ccco2)n1,i[5.79 µM]
Cc1cc(C)c(NC(=O)COc2ccc3c(C)cc(=O)oc3c2)c(C)c1,i
CC(C)CCN1CCCC2(CC(Cc3ccccc3)=NO2)C1 (stereo unspecified),-18%[44.1 µM]
O=C(CCC1CCCN(Cc2cccn2-c2ccccn2)C1)Nc1ccccc1F (stereo unspecified),7.9µM*
Cc1ccc(C2Cn3nnc(C(=O)N4CCC(C(=O)NC5CCCC5)CC4)c3CO2)cc1 (stereo unspecified),i
Cc1ccc2onc(CNC(=O)N3CCN(c4cc(Cl)ccc4C)CC3)c2c1,-2%
CC(=O)N1CCCC1c1nc2ccccc2n1Cc1cc(C)ccc1C (stereo unspecified),-2%
SMILES,Pf Dd2 inh
CC(C)NC(=O)N[C@H]1CCN2C(=O)c3cc(-c4ccc5c(c4)OCO5)ccc3NC(=O)[C@@H]2C1,i
Cc1ccc(S(=O)(=O)N2CCCC(CNC(=O)c3cccs3)C2)cc1 (stereo unspecified),-21%
O=C(Cc1cccc(Cl)c1)N1CCC(Oc2ncccc2C(=O)N2CCCCC2)C1 (stereo unspecified),7.9µM*
COCCNC(=O)c1ccc2c(c1)N(Cc1cc(C)ccc1C)C(=O)c1ccccc1S2=O (stereo unspecified),i
CC(=O)N1CCc2c(sc3c2c(=O)n(-c2ccccc2C)c(=O)n3CC(=O)c2ccccc2)C1,-4%
O=C(NCCc1cnc[nH]1)c1cn(CCC2CCCCN2)nn1 (stereo unspecified),-3%
COc1ccc(N2Cc3c(ncnc3N3CCN(c4ncccn4)CC3)N(C)CC2=O)cc1,-24%
CC(C)c1nc2c(c(-c3ccc(O)cc3)n1)CN(C(=O)c1ccc(Cl)nc1)CC2,i
CC(C)CCN1CCOc2cc(C(=O)N(C)c3cccnc3)ccc2C1,-28%[44.1 µM]
CCOC(=O)c1cnc2c(ccc3ccccc32)c1Nc1ccccc1O,11µM*
CCN(CC)CCNC(=O)C1CCCN(c2nnc(C)c3c(C)n(-c4ccc(Cl)cc4)nc23)C1 (stereo unspecified),11µM*
O=S(=O)(N[C@H]1CO[C@H]2[C@@H]1OC[C@@H]2Nc1nccc(-c2cccs2)n1)c1cccs1,i
CC(=O)NC1(C)CCN(Cc2cccc(-c3ccc(N4CCOCC4)cc3)c2)C1 (stereo unspecified),-3%[44.1 µM]
CCCCC(=O)Nc1c(C(=O)N2CCN(c3ccccc3F)CC2)oc2ccccc12,11µM*
C#CCNC(=O)c1nc(-c2cccnc2)c2cnccn12,i
Cc1n[nH]c(C)c1C(N)C(=O)NCc1ccccc1Cn1cccn1 (stereo unspecified),10%
COCC1CN(C(C)=O)CC12CCN(C(=O)Cc1ccc(OC)cc1)CC2 (stereo unspecified),i
O=C1CCN(Cc2ccncc2)CCCC(C(=O)NCC2CC2)CCN1 (stereo unspecified),23%
COc1ccc(-c2nc(C)nc3c2CN(C(=O)c2ccc(Cl)nc2)CC3)cc1,i
